# Reference: the supplement of paper PMC4166925
# ± gives the standard deviation of the averaged measurements. Whole data set: some 33,000 sequences, median “E-score (dimensionless, -0.5 to 0.5)” near -0.049, cut for the highest 2% near 0.37. The list comes from a sample in which the highest values are over-represented; it also holds similar and randomly drawn sequences.
# System: T1, PmTbr T-box DNA-binding domain (GST fusion)
# T1 sequence: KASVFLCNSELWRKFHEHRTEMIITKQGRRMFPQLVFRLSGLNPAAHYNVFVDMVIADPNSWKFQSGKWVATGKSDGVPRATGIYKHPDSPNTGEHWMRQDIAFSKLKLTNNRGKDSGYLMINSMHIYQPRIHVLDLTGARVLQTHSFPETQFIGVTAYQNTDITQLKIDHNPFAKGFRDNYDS
# Assay: PBM E-score of 8-mer (E-score (dimensionless, -0.5 to 0.5)); Tbr is Tbrain of the sea star Patiria miniata (Pm) or the sea urchin Strongylocentrotus purpuratus (Sp); higher = stronger binding preference
# Settings: the construct has about 5 more residues each side
# Protocol: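 Universal protein-binding microarray (Agilent AMADID 016060, 60-bp probes with a 35-bp variable region) incubated with 200 nM GST-fused Patiria miniata Tbr T-box DNA-binding domain (residues 272-466) in PBS pH 7.5. Scored for every ungapped 8-mer (given with its reverse complement) by the Universal PBM Analysis Suite as E-score (modified Wilcoxon-Mann-Whitney enrichment, range -0.5 to 0.5; >0.45 counts as bound) and Z-score of median probe intensity. Two replicate arrays (datasets 1 and 2).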
row,Sequence,PBM E-score of 8-mer
1,CCTAACAC,0.4369 ± 0.0041
2,AAAGTGTT,0.429 ± 0.014
3,CTCAAGAA,-0.0351 ± 0.062
4,ACCGTGTG,0.218 ± 0.0082
5,ACCGACCC,0.00535 ± 0.068
6,CTTCGCGC,0.3742 ± 0.0014
7,CTTGTCGC,0.277 ± 0.012
8,AAACTTCT,-0.236 ± 0.043
9,GGTGCGAC,0.462 ± 0.017
10,CGCACCAG,0.2978 ± 0.0014
11,GCTAACTA,0.212 ± 0.07
12,CCACTCCG,-0.01631 ± 0.00014
13,GATAGCAA,0.202 ± 0.052
14,GTCGTCAC,0.3318 ± 0.0028
15,CCGCTAGA,0.0332 ± 0.029
16,ATCTACCG,-0.157 ± 0.067
17,CAAAGGTA,-0.133 ± 0.035
18,AGTGCTGC,0.0868 ± 0.0037
19,ACCATGGC,-0.0471 ± 0.08
20,ATATACGG,-0.038 ± 0.039
21,CAGACCTG,-0.0919 ± 0.036
22,AATGGCTG,-0.207 ± 0.038

row,Sequence,PBM E-score of 8-mer
1,AGGTGGCA,0.436 ± 0.0087
2,ATCACCTG,0.379 ± 0.019
3,CAACACGA,0.161 ± 0.015
4,GCACATCC,0.136 ± 0.038
5,GAGTGTAC,-0.079 ± 0.061
6,AATGTGTG,0.408 ± 0.014
7,GATCACAA,0.163 ± 0.045
8,CGTGGCTA,-0.139 ± 0.056
9,AGCTGTGA,0.404 ± 0.017
10,CTTCTCAC,0.365 ± 0.01
11,CGTGCGGA,0.0633 ± 0.03
12,AAACGGCA,0.0707 ± 0.068
13,AGGTTCTC,0.0874 ± 0.028
14,AAAGGTGT,0.478 ± 0.0057
15,ATATTCTC,-0.0331 ± 0.008
16,GCCACACA,0.279 ± 0.031
17,ACCACTCC,0.0476 ± 0.03
18,CACACAGG,0.119 ± 0.044
19,CTGTCACC,0.428 ± 0.013
20,TCTGTCAA,0.152 ± 0.039
21,GCGGTGTA,-0.136 ± 0.021
22,TATGATGA,-0.156 ± 0.037

row,Sequence,PBM E-score of 8-mer
1,AGGACACG,-0.0089 ± 0.017
2,CTTGGGGA,-0.196 ± 0.039
3,AGGGCCTC,-0.399 ± 0.0047
4,AGTAACAC,0.393 ± 0.025
5,AACACCTG,0.472 ± 0.0011
6,AACACTCG,0.237 ± 0.037
7,GCTGACAC,0.398 ± 0.013
8,ATTTCCCG,-0.133 ± 0.0071
9,CCGGTGTA,0.0868 ± 0.027
10,CGAAGAGC,-0.116 ± 0.044
11,ACTCACCA,-0.0425 ± 0.12
12,CCACCTTA,0.246 ± 0.036
13,AGGTGTAG,0.408 ± 0.0046
14,CAGTGACA,0.338 ± 0.0041
15,CGAAGCCG,0.155 ± 0.06
16,CAATCGCG,0.269 ± 0.026
17,CGTGACGC,0.232 ± 0.0054
18,CGCGCTAA,0.369 ± 0.0084
19,AACACTAG,0.275 ± 0.056
20,CAGTGTGA,0.3958 ± 0.0034
21,CTGGTGAC,0.221 ± 0.045
22,GTCACCTA,0.4173 ± 0.0026

row,Sequence,PBM E-score of 8-mer
1,CCTGTTAA,0.185 ± 0.023
2,AACCTCGG,-0.124 ± 0.033
3,CCACTTGC,0.158 ± 0.056
4,CTTTGCGA,0.0629 ± 0.022
5,GAAGTCTC,0.102 ± 0.062
6,AGTGTTCC,0.0364 ± 0.038
7,AGCACTTC,0.313 ± 0.012
8,CCCAACAC,0.385 ± 0.0085
9,ACCATTCG,0.233 ± 0.04
10,CACCTCTG,0.4165 ± 0.00058
11,ACACGTGC,0.387 ± 0.023
12,CGTTAACA,0.372 ± 0.044
13,CGGTGGGC,-0.131 ± 0.04
14,CGTGGCAC,0.233 ± 0.052
15,CTCCTAGC,0.0648 ± 0.041
16,ATGGGCTC,-0.154 ± 0.16
17,CGCAAAAC,0.0965 ± 0.0024
18,CGTGTCGA,0.288 ± 0.052
19,AATTACCG,0.0948 ± 0.036
20,CTCTGTGC,-0.0888 ± 0.082
21,AGACCTCA,0.0571 ± 0.053
22,ATTAGGTC,-0.153 ± 0.013
